Source: PubChem (National Center for Advancing Translational Sciences (NCATS))
TbPYK inhibitor: inhibitors of Trypanosoma brucei pyruvate kinase; Q57TT1; TbPYK enzyme, Kinase-Glo Plus ATP luminescence, 45 min; Potency, µM (doses to about 76.8 µM), for inactives: at the highest dose activity, negative = inhibition, usual class: inhibitors; 0.12% of 410,000 active; also: potency is read from the fitted curve at half-maximal effect; nearly all actives have a fitted effect of over 50% in size
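T. brucei PYK with substrate was exposed to pin-transferred compounds across a concentration series, then started with 130 uM ADP (final). After 45 min at room temperature, Kinase-Glo Plus luminescence was read, normalized and curve-fitted.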
LmPK inhibitor: blocks Leishmania mexicana pyruvate kinase activity; 0.37% of 290,000 active; Q27686; purified LmPK, Kinase-Glo ATP luminescence, 1 h; AID 1721; Potency, µM (top dose mostly 57.5 µM), inactives show top-dose activity change, negative = inhibition, hits mostly inhibitors; also: potency is read from the fitted curve at half-maximal effect
Target sequence (Q27686 whole entry, looked up): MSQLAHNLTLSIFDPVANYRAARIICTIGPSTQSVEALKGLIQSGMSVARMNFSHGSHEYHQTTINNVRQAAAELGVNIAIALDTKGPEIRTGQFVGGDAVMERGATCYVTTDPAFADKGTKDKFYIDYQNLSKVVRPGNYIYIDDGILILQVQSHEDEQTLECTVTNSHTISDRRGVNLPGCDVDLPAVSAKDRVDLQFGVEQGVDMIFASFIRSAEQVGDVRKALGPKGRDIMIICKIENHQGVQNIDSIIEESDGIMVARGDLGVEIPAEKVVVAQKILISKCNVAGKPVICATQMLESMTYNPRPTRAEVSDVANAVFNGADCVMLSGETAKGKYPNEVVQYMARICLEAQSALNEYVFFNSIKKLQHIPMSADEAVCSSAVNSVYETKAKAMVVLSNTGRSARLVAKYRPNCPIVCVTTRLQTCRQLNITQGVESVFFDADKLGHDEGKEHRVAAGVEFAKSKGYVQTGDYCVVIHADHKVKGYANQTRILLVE
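Pyruvate kinase activity monitored as ATP production (luciferase luminescence). Conditions: 0.1 nM enzyme, 0.5 mM PEP, 0.1 mM ADP, 1 h, RT; normalized against uninhibited and no-enzyme wells.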
Vaccinia mCherry: inhibitors of vaccinia virus infection (mCherry reporter signal); Vaccinia virus mCherry reporter infection, fluorescence; 0.63% of 310,000 active; Potency, µM (series often up to 36.5 µM), for the others: at the top dose activity change, negative = inhibition, usual class: inhibitors; calls by dose curve; tested in A549 cells; also: potency is read from the fitted curve at half-maximal effect; nearly all actives have a fitted effect of over 35% in size
VACV Venus inh: inhibitors of vaccinia virus (Venus reporter). Potency, µM (doses to about 36.5 µM), for the others: at the top dose activity change, negative = inhibition, actives largely listed as inhibitors. AID 720580. 0.46% of 330,000 active. Vaccinia virus Venus reporter expression, fluorescence; calls by dose curve; tested in A549 cells; also: potency is read from the fitted curve at half-maximal effect; nearly all actives have a fitted effect of over 30% in size
HCMV antiviral: human cytomegalovirus inhibition; activity change, negative = inhibition, % at 57.5 µM; 4.5% of 410,000 active; HFF cells, HCMV-luciferase reporter, 72 h; hits give low values; in the data active = activity change below about -60%; inconclusive = no clear call, values can overlap the other calls; inactive = above about -39%
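HFF cells seeded 16 h at 37C, treated with compounds, infected with luciferase-reporter HCMV at MOI 1 PFU/cell; luciferase read at 72 h post infection, normalized to buffer-only and Salinomycin controls.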
* = called active by the depositor; i = inactive; ? = inconclusive; / = no result given; [ ] = another dose, or the depositor's remark. This is a sample that favours compounds with a hit; in the whole collection about 5% have one here. Unless noted, calls follow the shape of the dose curve; as a rule, active = well fitted curve in the direction sought with a large enough effect; inconclusive = small, poorly fitted or top-dose-only effect, or another doubt; inactive = no such curve, though single readings can be large; an effect the other way counts as inactive or inconclusive. % is scaled to controls: 0 for no effect and ±100 for the full control effect.

SMILES	TbPYK inhibitor	LmPK inhibitor	Vaccinia mCherry	VACV Venus inh	HCMV antiviral
COc1ccccc1N(CC(=O)NCc1ccccn1)S(C)(=O)=O	0.1%	-5.7%	i	-7.2%	-65.8*
CCOc1ccc(-n2c(C)cc(C(=O)CCl)c2C)cc1	-8.1%	0.0%	-29.6%	-9.4%	-92.0*
O=C(CC(=O)NC1CCCCC1)N/N=C/c1ccccc1Cl	2.8%	-6.0%	i	-13.4%	?
CSc1ccccc1NC(=O)COC(=O)c1ccc(-n2nc(C)cc2C)cc1	-5.3%	/	i	-20.9%	-106.6*
Clc1ccc(C[n+]2cc(-c3ccccc3)n3c2CCCCC3)c(Cl)c1	-5.1%	-0.8%	/	/	-78.0*
CCCc1nc2ccc(C)cn2c1Cc1ccccc1OC	-1.6%	/	i	-6.2%	7.6
CCOC(=O)N1c2ccccc2Sc2ccccc21	4.6%	-6.5%	i	-25.9%	-33.5
COC(=O)c1[nH]c2ccccc2c1NC(=O)CN1CCN(c2cccc(OC)c2)C(C)C1 (stereo not given)	-1.4%	-4.9%	/	/	-103.5*
COc1cc(/C=C/c2nc3ccc([N+](=O)[O-])cc3s2)ccc1OCC(=O)O	/	-0.5%	/	/	/
Cc1cccc(OCc2nc(-c3ccc(-n4cccc4)cc3)no2)c1	-3.2%	2.8%	-2.6%	-18.9%	46.6
Fc1cc(Br)ccc1Nc1c2c(nc3nc(-c4cccs4)nn13)CCCC2	9.7%	/	?	?	-60.0*
COc1cc(/C=N/n2c(-c3ccc4c(c3)NC(=O)CO4)csc2=Nc2cccc(C)c2)ccc1O	0.2%	0.1%	-7.2%	?	-96.5*
COc1cccc2sc(N(CCCN(C)C)C(=O)c3ccc(S(=O)(=O)N4CCCc5ccccc54)cc3)nc12	4.2%	8.8%	/	/	-71.3*
COc1ccc2c(c1)sc(=NC(=O)CS(=O)(=O)c1ccc(F)cc1)n2C	6.2%	/	i	-17.2%	-73.4*
CCCC(C)(C)C(=O)N1CCC1(C)C(=O)Nc1ccc2c(c1)OCCO2 (stereo not given)	0.4%	/	6.5%	8.9%	-65.7*
CCn1c2ccccc2c2nnc(SCC(=O)NCc3cccs3)nc21	-11.1%	3.8%	-17.8%	-13.5%	-37.5
CCOc1ccccc1C1Nc2ccccc2-c2nnc(SCc3ccccc3)nc2O1 (stereo not given)	-2.1%	/	-4.5%	5.2%	15.3
COc1ccc(C(=O)N/C(=C\c2ccccc2)C(=O)NC(CC(C)C)C(=O)O)cc1 (stereo not given)	0.9%	5.9%	i	-2.4%	4.6
CCc1ccccc1N1CSC2=C(C#N)C(c3cc(OC)c(OC)cc3OC)CC(=O)N2C1 (stereo not given)	10µM*	-5.7%	/	/	8.3
NC[C@H]1O[C@@H](n2ccc(N)nc2=O)[C@H](O)[C@@H]1O	2.5%	/	34.8%	-9.4%	-86.8*
CN1C(=O)/C(=C/c2ccc3c(c2)OCO3)N=C1c1ccccc1	-0.5%	0.9%	-12.7%	-6.0%	-100.8*
CCCn1c(/N=C/c2ccccc2O)nc2ccccc21	-1.3%	-4.1%	-19.9%	-20.8%	3.9
Cc1ccc(-n2c(C)cc(/C=N/NC(=O)c3ccc(CN4CCOCC4)cc3)c2C)cc1	-1.8%	4.0%	/	/	?
Cc1cc(N2CCCC2)nc2ccc(NC(=S)NCCCN3CCC(C)CC3)cc12	-2.8%	5.6%[11.5 µM]	14.1µM*	?	-88.4*
Cc1c(CNCCc2ccc(S(N)(=O)=O)cc2)c(C(=O)O)c(C)n1Cc1ccc(Cl)cc1	-5.2%	/	-11.8%	1.2%	19.4
SMILES	TbPYK inhibitor	LmPK inhibitor	Vaccinia mCherry	VACV Venus inh	HCMV antiviral
COc1ccc(Cl)cc1NS(=O)(=O)c1cccc(C(=O)NC2CCN(Cc3ccccc3)CC2)c1	-11.9%	/	/	/	-13.0
CC(=NNc1nc2ccccc2s1)c1ncccn1	2.3%	/	1µM*	19.2%	-97.3*
C/C(O)=c1/ccc2cccc3nc(C)nc1c23	5.5%	1.1%	9.0%	6.5%	-78.7*
CCOC(=O)/C=C/C(=O)Nc1ccc(S(=O)(=O)Nc2c(C)cc(C)cc2C)cc1	-5.2%	0.9%	/	/	-13.4
COc1ccc(C(=O)Nc2ccc3c(c2)CCCN3C(=O)c2cccs2)c(OC)c1	-2.2%	-1.1%	-24.0%	-21.8%	?
COc1ccccc1NC(=O)N1CCCC1C(=O)NCCc1ccccc1 (stereo not given)	-0.9%	-0.4%	/	/	26.7
